Reference: PMC5540273 (PLoS ONE, 2017)

system: T1, OSR1; details: concentration: 1 μM,replicates: in singlicate; n = 1
T1 construct: gene OXSR1
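Further: KINOMEscan kinase panel screen.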

Going from `O=C(NCCNc1ccnc(NCc2ccc(F)cc2)n1)c1cc2ccccc2s1` [GSK1379944] to `COc1ccc(C[C@@H](CN)NC(=O)c2cc(Br)c(-c3ccnc4[nH]ccc34)s2)cc1.Cl.Cl` [GSK1389063], the “%Inh” value rises from 11% to 34%.

First: Cl.Cl.NC[C@H](CC1CCCCC1)NC(=O)c1cc(Br)c(-c2ccnc3[nH]ccc23)s1 [GSK1581427]
Second: Cl.Cl.NC[C@H](Cc1ccc(C(F)(F)F)cc1)NC(=O)c1cc(Br)c(-c2ccnc3[nH]ccc23)s1 [GSK1487252]
The “%Inh” value of the first is higher: 20% for the first, 0% for the second.

First: Cc1ccc2c(-c3ccncc3)c(-c3ccc(F)cc3)nn2c1.Cl [GW461484]
Second: CN(C)CC(O)COc1ccc(Nc2nccc(-c3cnn4nc(N5CCOCC5)ccc34)n2)cc1 (stereo not drawn) [GW767488]
The “%Inh” value of the first is lower: 0% for the first, 54% for the second.

Compared with `CC(C)N1C(=O)Cc2cc(Nc3ncc(C(F)(F)F)c(NCc4cccc(S(C)(=O)=O)c4)n3)ccc21`, `CCN(CC)CCOc1ccc(Nc2ncc3cc(-c4c(Cl)cccc4Cl)c(=O)n(C)c3n2)cc1` [SB-601273] is higher in “%Inh” value: 5% for the first, 16% for the second.

Going from `C[C@@H](Oc1cc(-c2cnn(C3CCNCC3)c2)cnc1N)c1c(Cl)ccc(F)c1Cl` to `C[C@H]1Oc2cc(cnc2N)-c2c(nn(C)c2C#N)CN(C)C(=O)c2ccc(F)cc21`, the “%Inh” value falls from 36% to 0%.

`CCN(CC)CCCCNc1ncc2cc(-c3c(Cl)cccc3Cl)c(NC(=O)NC(C)(C)C)nc2n1` and `C[C@@H]1CCN(C(=O)CC#N)C[C@@H]1N(C)c1ncnc2[nH]ccc12` are the same in “%Inh” value: 0% for the first, 0% for the second.
